Assay [1] deals with Calcium and integrin-binding protein 1 (Homo sapiens) (UniProt Q99828). Nature of the assay: Primary qHTS for Identification of Calcium Integrin Binding Protein 1 (CIB1) Competitor (AID 1508620).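 Also: GST tagged CIB1 binding a fluorescein labelled alphaIIb integrin peptide tracer; top concentration of the series differs between compounds; % is scaled to controls: 0 for no effect and ±100 for the full control effect.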 The method in brief:
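CIB1-GST (1 uM final) and compound incubated 15 min at room temperature before adding FITC-alphaIIb peptide tracer (100 nM final). Competition for binding read by fluorescence polarization (ex 480, em 540) after another 15 min at room temperature.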
Background: Quantitative high-throughput screening tests each substance at several concentrations.

The nature of assay [2]: Primary qHTS for inhibitors of nuclear receptor binding SET domain protein 2 (NSD2) in an isogenic RCH-ACV NSD2 p.E1099K mutant (9B) (AID 1645876). Also: nearly all actives have a fitted effect of over 70% in size. Also: potency is read from the fitted curve at half-maximal effect.
Assay [3] concerns the target Glutathione peroxidase 1 (Homo sapiens) (UniProt P07203). Nature of the assay: Primary qHTS Assay for Inhibitors of Recombinant Selenoprotein Glutathione Peroxidase 1 (GPX1) (AID 1845191). Also: nearly all actives have a fitted effect of over 65% in size. As to activity, negative = inhibition: % is scaled to controls: 0 for no effect and ±100 for the full control effect. The method in brief: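 NADPH consumption tracked by fluorescence at 340/450 nm between t=0 and t=15 min, room temperature. Final mix: 10 nM GPX1, 100 nM glutathione reductase, 1 mM GSH, 0.5 mM NADPH, 0.5 mM cumene hydroperoxide, 0.01% BSA; 30 min compound–enzyme preincubation.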

Assay [4] deals with Phospholipid hydroperoxide glutathione peroxidase GPX4 (Homo sapiens) (UniProt P36969). Nature of the assay: Primary qHTS Assay for Inhibitors of Recombinant Selenoprotein Glutathione Peroxidase 4 (GPX4) (AID 1845192). Also: nearly all actives have a fitted effect of over 65% in size. As to activity change, negative = inhibition: % is scaled to controls: 0 for no effect and ±100 for the full control effect. The method in brief:
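NADPH consumption followed by fluorescence at 340/450 nm, t=0 and after 15 min at room temperature. Reaction started with cumene hydroperoxide (0.5 mM final) after 30 min compound–GPX4 preincubation; final 200 nM GPX4, 100 nM GR, 1 mM GSH, 0.5 mM NADPH.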

Assay [5] concerns the target Luciferin 4-monooxygenase (Photinus pyralis) (UniProt P08659). Nature of the assay: Primary firefly luciferase (FLuc) qHTS assay for identification of artifact compounds. (AID 1845220). Also: nearly all actives have a fitted effect of over 60% in size.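 As to activity change, negative = inhibition: plate controls were DMSO vehicle for no effect and no enzyme for full effect.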 The settings on record: outcome: dose series up to 54.1 µM unless noted. The method in brief: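 Compounds sat 15 min at room temperature with 10 uM luciferin and 10 uM ATP (pH 7.6 Tris acetate). Firefly luciferase (10 nM final) was then added, and luminescence was read 5 min later. Data normalized to no-enzyme and DMSO controls were Hill-fitted.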

For assay [6], the system named is Nanoluciferase (engineered Oplophorus gracilirostris luciferase). In words: Primary Nanoluciferase (NLuc) qHTS assay for identification of artifact compounds. (AID 1845222).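 Also: 0% = DMSO and -100% = no enzyme.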 The essentials:
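Luminescence from secreted NLuc (filtered, 1:55-diluted S16 cell medium) read 5 min after Nano-Glo substrate; compounds preincubated 15 min, RT. Hill fits of inhibition normalized to DMSO and no-enzyme.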

Another assay deals with CRL-7250. In words: Cytotoxic Profiling of Annotated Libraries Using Quantitative High-Throughput Screening (AID 1296008). Also: nearly all actives have a fitted effect of over 60% in size. Also: potency is read from the fitted curve at half-maximal effect. As to max response: % is scaled to controls: 0 for no effect and ±100 for the full control effect. To be noted: Five cell lines viability, CellTiter-Glo ATP luminescence, 48-72 h; max response: stronger effect = lower value. The essentials: (§1)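 Cytotoxicity was measured as CellTiter-Glo ATP luminescence, read after 10 min at room temperature. Compound treatment of the cells lasted 48 or 72 hr at 37 degrees Celsius in a qHTS format.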
A general note: Cellular ATP, detected with luciferase, serves as a proxy for viable cell number.

The test system of another assay is HEK293. Described as above. To be noted: Five cell lines viability, CellTiter-Glo ATP luminescence, 48-72 h; max response: stronger effect = lower value. The method in brief:
as §1

A further assay relates to HaCat. Described as above. The settings on record: Five cell lines viability, CellTiter-Glo ATP luminescence, 48-72 h; max response: stronger effect = lower value. The essentials: as §1
Another assay relates to C33A. Nature of the assay: Primary qHTS to identify gynecologic anti-cancer compounds using libraries of approved drugs and bioactive compounds (AID 1345084). Also: nearly all actives have a fitted effect of over 55% in size. Also: potency is read from the fitted curve at half-maximal effect. To be noted: Gynecologic cancer cell panel viability, ATPlite luminescence, 48 h; series mostly up to 57.5 µM. The essentials: (§2)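 Cells, 1,000 per well, were allowed to settle for 16 h at 37 C before compound addition. Five concentrations were tested for 48 h, and viability was read by ATPlite luminescence after 15 min at room temperature.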

For another assay, the system named is CASKI. The assay is described as above. The settings on record: Gynecologic cancer cell panel viability, ATPlite luminescence, 48 h; series mostly up to 57.5 µM. The method in brief:
as §2

Another assay deals with Es-2. Described as above. The settings on record: Gynecologic cancer cell panel viability, ATPlite luminescence, 48 h; series mostly up to 57.5 µM. The essentials:
as §2

The subject of the next assay is Hek293T. The description is as above. The settings on record: Gynecologic cancer cell panel viability, ATPlite luminescence, 48 h, control line for the selectivity index; series mostly up to 57.5 µM. The essentials:
as §2

A further assay deals with JEG-3. Described as above. The settings on record: Gynecologic cancer cell panel viability, ATPlite luminescence, 48 h; series mostly up to 57.5 µM. The method in brief:
as §2

For a further assay, the system named is OV90. Described as above. The settings on record: Gynecologic cancer cell panel viability, ATPlite luminescence, 48 h; series mostly up to 57.5 µM. The method in brief:
as §2

A further assay relates to PA-1. Described as above. To be noted: Gynecologic cancer cell panel viability, ATPlite luminescence, 48 h; series mostly up to 57.5 µM. The essentials:
as §2

In another assay the test system is Tov-21-G. Described as above. The settings on record: Gynecologic cancer cell panel viability, ATPlite luminescence, 48 h; series mostly up to 57.5 µM. The method in brief:
as §2

For a further assay, the system named is Tov112D. Described as above. The settings on record: Gynecologic cancer cell panel viability, ATPlite luminescence, 48 h; series mostly up to 57.5 µM. The method in brief:
as §2

The subject of assay [7] is Zika virus NS2B-NS3 protease (linked construct). In words: Primary screen NINDS Rhodamine qHTS for Zika virus inhibitors (AID 1347160). Also: % is scaled to controls: 0 for no effect and ±100 for the full control effect; nearly all actives have a fitted effect of over 55% in size. The method in brief: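 Enzyme (25 nM, linked NS2B-NS3) was preincubated 15 min with compound in 10 mM Tris-HCl pH 8.0, 0.01% Tween 20. Rhodamine110 substrate (1.5 microM) was then added and fluorescence read at start and after 15 min.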

The test system of another assay is NIH3T3. Nature of the assay: Cytotoxic Profiling of Annotated Libraries Using Quantitative High-Throughput Screening (AID 1296008). Also: nearly all actives have a fitted effect of over 60% in size. Also: potency is read from the fitted curve at half-maximal effect. The settings on record: Five cell lines viability, CellTiter-Glo ATP luminescence, 48-72 h; max response: stronger effect = lower value. The method in brief: as §1

The source of these data is PubChem BioAssay (NCATS).

A number with no mark means an inactive call. Records with an inconclusive call do not appear. Active and inactive are the calls of the source. Calls follow the shape of the dose curve; as a rule, active = well fitted curve in the direction sought with a large enough effect; inconclusive = small, poorly fitted or top-dose-only effect, or another doubt; inactive = no such curve, though single readings can be large; an effect the other way counts as inactive or inconclusive.

Calcium and integrin-binding protein 1 (Homo sapiens), sequence (Q99828 whole entry, looked up): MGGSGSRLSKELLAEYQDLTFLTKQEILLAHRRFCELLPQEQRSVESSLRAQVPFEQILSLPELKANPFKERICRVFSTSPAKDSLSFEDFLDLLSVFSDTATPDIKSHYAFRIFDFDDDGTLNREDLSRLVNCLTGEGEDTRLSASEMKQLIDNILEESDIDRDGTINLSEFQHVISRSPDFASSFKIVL
Phospholipid hydroperoxide glutathione peroxidase GPX4 (Homo sapiens), sequence (P36969 whole entry, looked up): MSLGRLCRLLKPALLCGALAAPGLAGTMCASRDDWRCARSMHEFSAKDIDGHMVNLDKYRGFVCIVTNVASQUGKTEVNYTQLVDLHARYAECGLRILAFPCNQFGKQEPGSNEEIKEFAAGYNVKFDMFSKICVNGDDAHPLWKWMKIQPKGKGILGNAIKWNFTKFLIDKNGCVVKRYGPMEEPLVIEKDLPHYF
Glutathione peroxidase 1 (Homo sapiens), sequence (P07203 whole entry, looked up): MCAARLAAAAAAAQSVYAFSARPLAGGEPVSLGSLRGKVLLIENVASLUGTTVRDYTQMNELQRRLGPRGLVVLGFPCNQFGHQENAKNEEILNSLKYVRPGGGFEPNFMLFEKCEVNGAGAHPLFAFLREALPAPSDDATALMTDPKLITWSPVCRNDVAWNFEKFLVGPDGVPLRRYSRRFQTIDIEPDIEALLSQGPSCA

In the case of `O=C(OC[C@H]1O[C@@H](Oc2ccc(O)cc2CO)[C@H](O)[C@@H](O)[C@@H]1O)c1ccccc1`, the Potency entry (in assay [1]; in [2]; in assay [3]; in assay [4]; in assay [6]; in the assay with C33A) was “inactive” throughout. The Potency result in the assay on CASKI, in the assay with Es-2, in the assay on Hek293T, in the assay on JEG-3, in the assay with OV90 and in the assay with PA-1 was “inactive” in each case. In addition, the Potency entry in the assay on Tov-21-G and in the assay on Tov112D was “inactive” in each case. In assay [5], the compound was called inactive. Also, the max response was 2.78% with CRL-7250, 0.485% in the assay with HEK293 and -28.3% in the assay on HaCat.

Turning to `CO[C@H]1C[C@H](O[C@H]2CC[C@@]3(C)C(=CCC4C3CC[C@]3(C)[C@@H](C5=CC(=O)OC5)CC[C@]43O)C2)O[C@@H](C)[C@@H]1O[C@@H]1O[C@H](CO[C@@H]2O[C@H](CO)[C@@H](O)[C@H](O)[C@H]2O)[C@@H](O)[C@H](O)[C@H]1O` (stereo not given in full), the Potency result in [7], in assay [1], in [3] and in assay [4] was “inactive” in each case. Also, the activity change, negative = inhibition in assay [5] is 0.797% [at 11.6 µM]. Also, the activity, negative = inhibition in assay [6] is 3.27% [at 11.6 µM]. Also, the max response in the assay with CRL-7250 is -12.8%; with HEK293, -7.06%; in the assay with HaCat, -7.84%; with NIH3T3 it was -5.72%. Besides, the activity change, negative = cytotoxicity was 5.08% [at 11.6 µM] in the assay with C33A; 22.6% [at 11.6 µM] with CASKI; -0.369% [at 11.6 µM] with Es-2; -20.2% [at 11.6 µM] in the assay with Hek293T; 16.2% [at 11.6 µM] in the assay on JEG-3; 5.84% [at 11.6 µM] with OV90. Further, the results for the activity change, negative = cytotoxicity with PA-1, in the assay with Tov-21-G and with Tov112D were 10.4% [at 11.6 µM], -1.43% [at 11.6 µM] and -28.4% [at 11.6 µM], respectively.

In the case of `CO[C@H]1[C@@H](O)[C@@H](C)O[C@@H](O[C@@H]2C=C3C(OC(C)=O)CC4(O)C(CC[C@]5(C)[C@@H](C6=CC(=O)OC6)CC[C@]45O)[C@@]3(C)CC2)[C@@H]1O` (stereo not given in full), the Potency entry in assay [7], in [1], in assay [3], in assay [4] and in assay [6] was “inactive” in each case. Further, the Potency in assay [2] is 48.3 nM (active); with CRL-7250, 137 nM (active); with HEK293 it was 86.2 nM (active); in the assay with HaCat, 2430 nM (active); with C33A it was 178 nM (active); in the assay with CASKI, 2820 nM (active). The Potency in the assay on Es-2 was 447 nM (active); in the assay with Hek293T, 251 nM (active); in the assay with OV90, 2510 nM (active); with PA-1, 316 nM (active); in the assay with Tov-21-G, 282 nM (active); in the assay on Tov112D, 100 nM (active). The outcome in [5] was “inactive [at 25.7 µM]”. For the same compound, in the assay with NIH3T3, the max response was -11.7%.

On to `CC1=CC(=O)[C@@H](O)[C@]2(C)C3[C@@H](O)[C@@H]4OC(=O)[C@@H]([C@H]4C)[C@]3(C)C(=O)C[C@@H]12` (stereo not given in full), for which the Potency result (in assay [7]; in assay [1]; in assay [3]; in assay [4]; in assay [6]; in the assay on JEG-3) was “inactive” throughout. The Potency in assay [2] is 2260 nM (active); in the assay with CRL-7250 it was 3210 nM (active); in the assay with HEK293, 2860 nM (active); in the assay on HaCat it was 11400 nM (active); with NIH3T3, 3600 nM (active); with Es-2, 8910 nM (active). For the same compound, the Potency in the assay with PA-1 is 2820 nM (active). For the same compound, in assay [5], the compound was classed as inactive.
